# Measurements published in PubChem BioAssay.
# Values joined by “and” are separate entries in the source; they are usually repeats but may differ in a detail not shown here. Equal entries are not always repeated. Active and inactive are the calls of the source.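 The calls were made as follows, unless noted: active = compounds whose cell count with miR-34 switched on is under 0.7 times the count with it off; inactive = the rest.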
# Legend:
# [1] = sensitizers of A549 cells to miR-34 induction, primary screen, imaging, A549 dox-inducible miR-34, nuclei and caspase counts (AID 1347080); conditions: A549 miR-34 inducible, Hoechst nuclei count, 48 h
# [2] = survival rescue of mitochondrial mutant cells in low glucose, primary screen, MELAS cybrids, Rieske KO mouse fibroblasts, CellTiter-Glo (AID 1508586;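 active = mean z-score across replicates of 1.96 or higher in either the MELAS or the Rieske mutant cell line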;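 also: z relative to plate mean and SD of compound and empty wells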)
# [3] = target: NAD(+) hydrolase SARM1 (Homo sapiens) (UniProt Q6SZW1); assay: SARM1 TIR NADase inhibitors, cell lysate, NAD-Glo luminescence (AID 1508614;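 active = compound whose remaining NAD level is above about 45 nM, limit read from the data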;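 also: higher remaining NAD means stronger inhibition of SARM1 NADase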); conditions: SAM-TIR HEK293T lysate NADase, at 1 µM, stronger effect = higher value
# [4] = target: Mitogen-activated protein kinase 7 (Homo sapiens) (UniProt Q13164); assay: ERK5 transactivation activators in reporter cells, primary screen, cell-based, HTS (AID 1508626;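 active = luciferase signal above three times the same-plate solvent-only control wells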;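 also: luciferase driven by Gal4-ERK5 fusion binding five Gal4 sites before minimal TATA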); conditions: HeLa Gal4-ERK5 transactivation, 18 h, at 5 µM, stronger effect = higher value
# [5] = stronger effect = lower value, cell number ratio, induced over uninduced
# [6] = measured here: relative caspase fold change +Dox/-Dox
# [7] = measured here: total cells with miR-34 induction, stronger effect = lower value
# [8] = measured here: total cells without miR-34 induction
# [9] = MELAS cybrid survival, CellTiter-Glo 48 h, stronger effect = higher value
# [10] = Rieske KO mouse fibroblast survival, CellTiter-Glo 72 h
# Mitogen-activated protein kinase 7 (Homo sapiens), sequence (Q13164 whole entry, looked up, the tested form may be a part): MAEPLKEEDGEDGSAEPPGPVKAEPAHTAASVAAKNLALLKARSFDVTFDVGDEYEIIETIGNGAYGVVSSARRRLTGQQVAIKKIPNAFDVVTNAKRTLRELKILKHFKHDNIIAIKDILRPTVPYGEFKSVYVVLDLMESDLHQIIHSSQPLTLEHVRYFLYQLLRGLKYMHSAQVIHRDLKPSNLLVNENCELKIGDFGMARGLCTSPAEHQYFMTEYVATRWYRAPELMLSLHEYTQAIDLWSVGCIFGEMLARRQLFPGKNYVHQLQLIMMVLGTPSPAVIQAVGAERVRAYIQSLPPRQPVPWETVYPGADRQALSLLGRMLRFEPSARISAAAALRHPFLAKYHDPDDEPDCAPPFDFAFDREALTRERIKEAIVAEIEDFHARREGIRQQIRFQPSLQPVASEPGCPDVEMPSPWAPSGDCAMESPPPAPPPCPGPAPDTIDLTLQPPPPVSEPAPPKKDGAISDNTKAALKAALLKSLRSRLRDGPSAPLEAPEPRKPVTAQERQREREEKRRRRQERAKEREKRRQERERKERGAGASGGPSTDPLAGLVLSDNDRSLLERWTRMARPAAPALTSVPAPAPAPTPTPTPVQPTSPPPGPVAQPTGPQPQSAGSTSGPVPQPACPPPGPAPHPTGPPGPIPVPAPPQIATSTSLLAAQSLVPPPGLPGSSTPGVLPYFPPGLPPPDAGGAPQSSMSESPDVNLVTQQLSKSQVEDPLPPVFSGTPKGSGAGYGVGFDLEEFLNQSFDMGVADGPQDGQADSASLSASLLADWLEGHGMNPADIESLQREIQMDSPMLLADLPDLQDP
# NAD(+) hydrolase SARM1 (Homo sapiens), sequence (Q6SZW1 whole entry, looked up, the tested form may be a part): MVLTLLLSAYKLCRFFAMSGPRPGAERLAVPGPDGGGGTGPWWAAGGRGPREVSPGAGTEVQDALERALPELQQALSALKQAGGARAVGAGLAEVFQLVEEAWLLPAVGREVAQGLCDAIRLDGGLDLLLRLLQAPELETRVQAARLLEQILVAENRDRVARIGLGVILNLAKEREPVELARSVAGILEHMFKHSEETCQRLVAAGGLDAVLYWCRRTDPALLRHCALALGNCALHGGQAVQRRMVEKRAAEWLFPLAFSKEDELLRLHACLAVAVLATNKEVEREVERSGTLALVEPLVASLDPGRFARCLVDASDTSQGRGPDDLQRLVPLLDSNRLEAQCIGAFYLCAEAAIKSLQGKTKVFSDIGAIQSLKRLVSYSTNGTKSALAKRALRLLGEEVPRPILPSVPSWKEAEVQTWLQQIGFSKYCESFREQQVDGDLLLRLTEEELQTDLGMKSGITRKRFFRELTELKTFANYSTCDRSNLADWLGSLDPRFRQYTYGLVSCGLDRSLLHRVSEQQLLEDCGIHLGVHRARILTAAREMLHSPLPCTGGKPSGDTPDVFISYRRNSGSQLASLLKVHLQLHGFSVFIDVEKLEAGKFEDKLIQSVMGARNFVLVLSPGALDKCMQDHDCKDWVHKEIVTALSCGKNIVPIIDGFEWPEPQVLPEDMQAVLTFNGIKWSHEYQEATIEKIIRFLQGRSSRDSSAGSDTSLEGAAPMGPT
SMILES,"fold change [1, 5]","fold change [1, 6]","cell count [1, 7]","cell count [1, 8]","z-score [2, 9]","z-score [2, 10]",remaining NAD [3],luciferase signal [4]
CC(Cc1cccc(C(F)(F)F)c1)NCCOC(=O)c1ccccc1 (centres undefined),0.816 (inactive),1.56,8560,10500,0.63 (inactive),0.0603,10 nM (inactive),84 AU (inactive)
Nc1ccc(S(=O)(=O)NC(=O)c2ccccc2)cc1,0.806 (inactive) and 0.919 (inactive),1.13 and 2.49,7780 and 10600,9660 and 11500,-0.2 (inactive),-0.379,10 nM (inactive),32 AU (inactive)
OCC(O)CN1CCN(c2ccccc2)CC1 (centres undefined),0.91 (inactive) and 0.902 (inactive) and 0.934 (inactive),1.09 and 0.695 and 0.504,7870 and 8950 and 8400,8650 and 9930 and 8990,-0.14 (inactive) and -0.167 (inactive) and 0.182 (inactive),-0.169 and -0.218 and 0.0795,10 nM (inactive),48 AU (inactive)
Cc1cc(CC(=O)O)n(C)c1C(=O)c1ccc(Cl)cc1,0.925 (inactive) and 0.888 (inactive),1.12 and 2.44,9260 and 11200,10000 and 12600,-0.685 (inactive),-0.331,10 nM (inactive),96 AU (inactive)
C[C@H](N)[C@H](O)c1cccc(O)c1,0.936 (inactive) and 0.834 (inactive),1.15 and 3.09,9120 and 10800,9740 and 13000,0.835 (inactive),0.306,10 nM (inactive),40 AU (inactive)
OC(CCN1CCCCC1)(c1ccccc1)c1ccccc1,0.941 (inactive),1.61,9230,9810,-1.04 (inactive),-0.829,10 nM (inactive),36 AU (inactive)
CC[C@]12CCCN3CCc4c(n(c5ccccc45)[C@@](O)(C(=O)OC)C1)[C@@H]32,0.85 (inactive),1.33,8280,9750,0.291 (inactive),-0.0307,10 nM (inactive),112 AU (inactive)
Cc1ccsc1/C=C/C1=NCCCN1C,0.892 (inactive) and 0.795 (inactive),1.23 and 5.32,8120 and 10200,9110 and 12800,-0.598 (inactive),0.242,10 nM (inactive),88 AU (inactive)
CN1CCN(C(c2ccccc2)c2ccccc2)CC1,0.854 (inactive) and 1.14 (inactive) and 0.917 (inactive),1.3 and 0.825 and 1.5,8120 and 9280 and 11100,9500 and 8140 and 12100,-0.157 (inactive) and 0.0064 (inactive),-0.181 and 0.467,10 nM (inactive),124 AU (inactive)
Cn1c([N+](=O)[O-])cnc1COC(N)=O,0.949 (inactive) and 0.998 (inactive) and 0.92 (inactive),0.814 and 0.524 and 4.33,9230 and 8250 and 11400,9730 and 8270 and 12400,-0.153 (inactive) and -0.082 (inactive),-0.129 and 0.703,10 nM (inactive),108 AU (inactive)
Oc1c(Br)cc(Br)c2cccnc12,0.97 (inactive),0.803,7880,8120,-0.25 (inactive),-0.139,10 nM (inactive),88 AU (inactive)
COc1cc(NS(=O)(=O)c2ccc(N)cc2)ncn1,0.902 (inactive) and 0.903 (inactive),1.06 and 3.99,9390 and 12000,10400 and 13300,0.538 (inactive),0.095,10 nM (inactive),44 AU (inactive)
CCCCN(CCCC)CCCOC(=O)c1ccc(N)cc1,0.866 (inactive) and 0.888 (inactive),2.02 and 4.13,8920 and 11400,10300 and 12800,0.278 (inactive),-0.637,10 nM (inactive),120 AU (inactive)
CCN(CC)CCOC(=O)C(c1ccccc1)c1ccccc1,0.854 (inactive) and 1.02 (inactive) and 0.902 (inactive),1.3 and 0.648 and 3.67,8150 and 4320 and 11300,9550 and 4250 and 12500,-0.171 (inactive) and -1.08 (inactive),0.0167 and -0.106,10 nM (inactive),84 AU (inactive)
CC(=O)Nc1ccccc1,0.942 (inactive) and 0.865 (inactive),0.456 and 3.01,7610 and 11100,8080 and 12800,-0.316 (inactive),-0.0672,10 nM (inactive),60 AU (inactive)
COc1cnc(NS(=O)(=O)c2ccc(N)cc2)nc1,0.943 (inactive) and 0.91 (inactive) and 0.881 (inactive),1.15 and 0.841 and 2.64,9880 and 7410 and 11400,10500 and 8140 and 12900,-0.122 (inactive) and -0.879 (inactive),-1.17 and -0.837,10 nM (inactive),40 AU (inactive)
CCCCOc1cc(C(=O)NCCN(CC)CC)c2ccccc2n1,0.83 (inactive) and 0.969 (inactive) and 0.813 (inactive),0.865 and 0.646 and 1.83,7720 and 7790 and 10400,9300 and 8040 and 12800,-0.328 (inactive) and -0.63 (inactive),-0.208 and 0.449,10 nM (inactive),40 AU (inactive)
O=C(O)CCC(=O)Nc1ccc(S(=O)(=O)Nc2nccs2)cc1,0.889 (inactive) and 0.92 (inactive),0.9 and 3.43,8630 and 11000,9720 and 12000,0.0389 (inactive),0.552,10 nM (inactive),28 AU (inactive)
